Experiment [1] is described as follows: A CellTox Green Cytotoxicity Assay to monitor cytotoxicity in HepG2 cells - 0 hour (AID 1224882). Note: nearly all actives have a fitted effect of over 35% in size. Note: potency is the fitted concentration of half-maximal effect. A digest of the protocol:
(§1)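 Real-time, homogeneous cytotoxicity readout: dead-cell DNA staining by CellTox Green in HepG2 monolayers, fluorescence measured at timed intervals up to 40 h of continuous compound exposure.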

Experiment [2] in a line: A CellTox Green Cytotoxicity Assay to monitor cytotoxicity in HepG2 cells - 32 hour (AID 1224883). Note: nearly all actives have a fitted effect of over 50% in size. Note: potency is the fitted concentration of half-maximal effect. A digest of the protocol: as §1
The nature of experiment [3]: qHTS RealTime-Glo MT Cell Viability Assay in HEK293 cells - 24 hour (AID 1224886). Note: nearly all actives have a fitted effect of over 50% in size. Note: potency is the fitted concentration of half-maximal effect. A digest of the protocol:
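Tox21 10K qHTS, HEK293, 600 cells/well, RealTime-Glo reagent co-dispensed with cells; 5 h preincubation, compound by pintool, 37 C, luminescence at 0–40 h.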
Background: Quantitative high-throughput screening tests each substance at several concentrations.

Experiment [4] is described as follows: qHTS RealTime-Glo MT Cell Viability Assay in HEK293 cells - 8 hour (AID 1224887). Note: nearly all actives have a fitted effect of over 50% in size. Note: potency is the fitted concentration of half-maximal effect. In short, it runs like this: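 Nonlytic bioluminescent viability monitoring. HEK293 at 600 cells/well with reagent; 5 h settle; compound transfer by pintool; plates held at 37 C and read at set time points.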
Experiment [5] in a line: A CellTox Green Cytotoxicity Assay to monitor cytotoxicity in HEK293 cells - 16 hour (AID 1224888). Note: nearly all actives have a fitted effect of over 35% in size. Note: potency is the fitted concentration of half-maximal effect. In short, it runs like this: (§2)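 Cytotoxicity was tracked continuously in HEK293 cells by a DNA-binding dye excluded from viable cells. Compounds were transferred in DMSO 5 h after seeding; fluorescence was recorded at intervals up to 40 h.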
Experiment [6] can be described thus: A CellTox Green Cytotoxicity Assay to monitor cytotoxicity in HepG2 cells - 8 hour (AID 1224890). Note: nearly all actives have a fitted effect of over 45% in size. Note: potency is the fitted concentration of half-maximal effect. In short, it runs like this:
as §1

Experiment [7] in a line: qHTS assay to identify small molecule antagonists of the estrogen receptor alpha (ER-alpha) signaling pathway using the BG1 cell line in the presence of 0.1 nM 17-beta-estradiol - cell viability counter screen (AID 1259241). Note: nearly all actives have a fitted effect of over 40% in size. Note: potency is the fitted concentration of half-maximal effect. A digest of the protocol: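 Following 5 days in phenol red-free medium with charcoal-stripped serum, VM7Luc4E2 cells received test compounds alongside 0.1 nM 17beta-estradiol (final) at 37C for 22 hr. Live cells were then quantified via protease-substrate fluorescence.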

The nature of experiment [8]: qHTS assay to identify small molecule antagonists of the androgen receptor (AR) signaling pathway using the MDA cell line in the presence of 0.5 nM R1881 - cell viability counter screen (AID 1259242). Note: nearly all actives have a fitted effect of over 45% in size. Note: potency is the fitted concentration of half-maximal effect. A digest of the protocol: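 Cytotoxicity toward MDA-kb2 cells is measured by CellTiter-Fluor live-cell protease fluorescence after 16 hr compound exposure at 37C in the presence of 0.5 nM R1881 stimulator.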

The nature of experiment [9]: qHTS assay to identify small molecule HDAC inhibitors (AID 1259364). Note: nearly all actives have a fitted effect of over 45% in size. Note: potency is the fitted concentration of half-maximal effect. A digest of the protocol: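 Homogeneous cell-based luminescent assay of endogenous class I/II HDAC activity; HCT-116 cells, 2 h compound exposure, 30 min HDAC-Glo development at RT.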
Experiment [10] in a line: qHTS assay to identify small molecule HDAC inhibitors - cell viability counter screen (AID 1259365). Note: series mostly up to about 92 µM; nearly all actives have a fitted effect of over 50% in size. In short, it runs like this:
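HCT-116 wild-type, overnight attachment; 2hr drug exposure, 37C; CellTiter-Glo luminescent ATP readout after 30min RT.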

Experiment [11] is described as follows: qHTS assay to identify small molecule antagonists of the sonic hedgehog signaling (Shh) pathway - cell viability counter screen (AID 1259367). Note: nearly all actives have a fitted effect of over 55% in size. Note: potency is the fitted concentration of half-maximal effect. In short, it runs like this: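 Seed 3T3 Gli1-Luc cells at 2,000 per well; incubate 4 hr; add compound in DMSO, then conditioned medium; incubate at 37C with 5% CO2; add CellTiter-Fluor after 23 hr; read fluorescence 1 hr later.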

Experiment [12] in a line: qHTS assay to identify small molecule agonists of the sonic hedgehog signaling (Shh) pathway (AID 1259368; calls by dose curve;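 note: NIH/3T3-derived 3T3Gli1-Luc cells carrying a stable Gli1-driven firefly luciferase reporter; series mostly up to about 92 µM; nearly all actives have a fitted effect of over 15% in size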). A digest of the protocol: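 Steps: seed 3T3 Gli1-Luc cells, incubate 4 hr at 37 C, pin-transfer compounds in DMSO alongside a positive control, incubate 24 hr, add luciferase detection reagent, wait 30 min at room temperature, read luminescence.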
Experiment [13] can be described thus: qHTS assay to identify small molecule antagonists of the sonic hedgehog signaling (Shh) pathway (AID 1259369; calls by dose curve; note: nearly all actives have a fitted effect of over 45% in size; note: potency is the fitted concentration of half-maximal effect). A digest of the protocol:
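Inhibition of Shh signalling is measured as reduced Gli1-response-element firefly luciferase output in an NIH/3T3-derived stable reporter clone stimulated with conditioned medium for 24hr.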

Experiment [14] in a line: A CellTox Green Cytotoxicity Assay to monitor cytotoxicity in HEK293 cells - 8 hour (AID 1224884). Note: nearly all actives have a fitted effect of over 35% in size. A digest of the protocol: as §2
Experiment [15] can be described thus: qHTS RealTime-Glo MT Cell Viability Assay in HepG2 cells - 16 hour (AID 1224885). Note: nearly all actives have a fitted effect of over 50% in size. A digest of the protocol: (§3)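 Cells + NanoLuc/prosubstrate dispensed (600 cells/well) → 5 h at 37 C/5% CO2 → compounds in DMSO transferred → 40 h incubation at 37 C, luminescence read at 0, 8, 16, 24, 32, 40 h.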
Experiment [16] can be described thus: qHTS RealTime-Glo MT Cell Viability Assay in HepG2 cells - 0 hour (AID 1224889). Note: nearly all actives have a fitted effect of over 50% in size. A digest of the protocol:
as §3

Experiment [17] concerns the target Estrogen receptor (Homo sapiens) (UniProt P03372). Kind of experiment: qHTS assay to identify small molecule antagonists of the estrogen receptor alpha (ER-alpha) signaling pathway using the BG1 cell line in the presence of 0.1 nM 17-beta-estradiol (AID 1259244). Note: nearly all actives have a fitted effect of over 50% in size. Note: potency is the fitted concentration of half-maximal effect. A digest of the protocol:
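After 5 days in hormone-depleted medium (charcoal-stripped serum, no phenol red), VM7Luc4E2 cells were seeded, incubated 24 h, then co-treated with compound and 0.1 nM (final) estradiol for 22 h before luminescence detection.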

A short description of experiment [18]: qHTS assay to identify small molecule phospholipidosis (PLD) inducers (AID 1259344; active = well fitted curve in the direction sought with a large enough effect; an effect the other way counts as inactive or inconclusive). In short, it runs like this: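 Quantitative HTS in HepG2: compound plus LipidTOX Red dye for 24 h, paraformaldehyde fixation with Hoechst 33342, widefield high-content imaging; amiodarone as positive and DMSO as negative control.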
A short description of experiment [19]: qHTS assay to identify small molecule agonists of the sonic hedgehog signaling (Shh) pathway - cell viability counter screen (AID 1259366). Note: nearly all actives have a fitted effect of over 50% in size. Note: potency is the fitted concentration of half-maximal effect. A digest of the protocol:
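Compounds in DMSO were pin-transferred onto 3T3 Gli1-Luc cells that had settled 4hr; plates then stood 24hr at 37C and 5% CO2. One hour before the end, CellTiter-Fluor was added and fluorescence recorded.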

In experiment [20] the target is Androgen receptor (Homo sapiens) (UniProt P10275). Kind of experiment: qHTS assay to identify small molecule antagonists of the androgen receptor (AR) signaling pathway using the MDA cell line in the presence of 0.5 nM R1881 (AID 1259243). In short, it runs like this:
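Steps: seed MDA-kb2 cells, incubate 5 hr at 37C; pin-transfer compounds in DMSO; add R1881 to 0.5 nM final; incubate 16 hr; add ONE-Glo, wait 30 min at room temperature; read luminescence.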

Several values for one entry are separate records, joined by “and”; a condition that tells them apart may be missing. Equal values may be shown once. Results filed as inconclusive are left out. Some structures have more than one record in an assay (separate samples or runs), and their calls can disagree. Activity calls are given as the source filed them. Unless noted, calls come from the whole dose curve; as a rule, active = well fitted curve in the direction sought with a large enough effect in the repeat runs; inconclusive = weak or mixed curves; inactive = no such curve, though single readings can be large; an effect the other way counts as inactive or inconclusive.

Sequence of Estrogen receptor (Homo sapiens) (P03372 whole entry, looked up): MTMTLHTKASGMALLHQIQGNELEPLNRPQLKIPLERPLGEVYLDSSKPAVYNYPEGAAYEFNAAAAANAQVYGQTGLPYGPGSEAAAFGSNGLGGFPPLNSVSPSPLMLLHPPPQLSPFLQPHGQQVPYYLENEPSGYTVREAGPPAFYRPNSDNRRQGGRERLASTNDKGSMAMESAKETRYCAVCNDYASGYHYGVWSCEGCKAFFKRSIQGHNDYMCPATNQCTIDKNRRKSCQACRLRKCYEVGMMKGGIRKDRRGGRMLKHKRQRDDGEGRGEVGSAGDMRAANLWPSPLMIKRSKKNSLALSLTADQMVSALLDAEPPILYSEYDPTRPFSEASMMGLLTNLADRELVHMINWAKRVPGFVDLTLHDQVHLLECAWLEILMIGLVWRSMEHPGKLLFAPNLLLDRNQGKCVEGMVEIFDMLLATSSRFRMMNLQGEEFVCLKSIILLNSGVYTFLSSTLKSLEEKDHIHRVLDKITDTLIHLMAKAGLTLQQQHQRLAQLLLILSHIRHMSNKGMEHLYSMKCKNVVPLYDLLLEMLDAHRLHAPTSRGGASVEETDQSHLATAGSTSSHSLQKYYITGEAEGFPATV
Sequence of Androgen receptor (Homo sapiens) (P10275 whole entry, looked up): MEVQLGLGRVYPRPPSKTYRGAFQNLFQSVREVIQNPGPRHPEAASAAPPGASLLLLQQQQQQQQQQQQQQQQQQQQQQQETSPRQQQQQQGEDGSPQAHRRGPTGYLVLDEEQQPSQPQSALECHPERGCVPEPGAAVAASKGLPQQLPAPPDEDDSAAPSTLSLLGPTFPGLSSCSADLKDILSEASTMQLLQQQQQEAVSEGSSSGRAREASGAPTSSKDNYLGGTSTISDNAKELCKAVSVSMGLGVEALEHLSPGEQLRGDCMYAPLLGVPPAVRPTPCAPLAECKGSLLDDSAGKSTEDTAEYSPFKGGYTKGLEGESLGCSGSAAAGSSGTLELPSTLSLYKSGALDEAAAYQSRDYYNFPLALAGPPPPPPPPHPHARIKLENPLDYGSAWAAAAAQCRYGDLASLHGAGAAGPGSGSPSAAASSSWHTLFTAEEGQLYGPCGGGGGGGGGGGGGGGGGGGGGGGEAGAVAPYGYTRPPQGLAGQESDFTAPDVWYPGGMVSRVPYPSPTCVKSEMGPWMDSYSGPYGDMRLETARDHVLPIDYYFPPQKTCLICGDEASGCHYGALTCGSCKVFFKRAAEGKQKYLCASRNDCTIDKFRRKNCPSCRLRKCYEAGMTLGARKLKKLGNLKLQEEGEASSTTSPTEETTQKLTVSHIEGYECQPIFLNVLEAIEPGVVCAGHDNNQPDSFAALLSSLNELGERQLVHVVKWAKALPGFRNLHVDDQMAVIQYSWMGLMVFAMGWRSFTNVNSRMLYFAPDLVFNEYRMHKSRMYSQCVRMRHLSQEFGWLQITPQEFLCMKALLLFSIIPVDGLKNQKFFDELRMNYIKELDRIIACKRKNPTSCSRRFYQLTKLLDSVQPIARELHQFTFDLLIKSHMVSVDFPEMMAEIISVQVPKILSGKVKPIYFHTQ

Take `CCOC(=O)c1ccc(C2CCC(NC[C@H](O)COc3ccc(O)c(NS(C)(=O)=O)c3)CC2)cc1` (some centres undefined): the Potency entry in [1], in [5], in experiment [6], in experiment [7], in experiment [8] and in [9] was “inactive” each time. Also, the Potency result in experiment [10] and in [12] was “inactive” each time. For the same compound, the Potency in experiment [2] was 45.2 µM (active); in experiment [3], 20.2 µM (active); in experiment [4], 20.2 µM (active); in [11], 50.2 µM (active); in experiment [13], 10 µM (active).
With `COC(C)=O`, the Potency entry in experiment [2], in [14], in experiment [15], in experiment [3], in [4] and in experiment [5] was “inactive” throughout. Moreover, the Potency result in [16], in experiment [6], in experiment [7], in experiment [8], in experiment [17] and in [18] was “inactive” in each case. Moreover, the Potency entry in experiment [9], in experiment [10], in experiment [19], in [11], in experiment [12] and in [13] was “inactive” in each case.
Turning to `CN1CCN(Cc2cc(-c3ccc4[nH]c(=O)oc4c3)co2)[C@@H](c2ccc(F)cc2)C1`, the Potency entry in experiment [1], in [5], in experiment [16], in experiment [6], in experiment [8] and in experiment [9] was “inactive” each time. The Potency result in experiment [10] and in experiment [12] was “inactive” in each case. The Potency in experiment [2] was 42 µM (active); in experiment [3], 26.5 µM (active); in experiment [13], 4.16 µM (active).
For the compound `CC[N+](CC)(CC)CCOc1ccc(/C=C/c2ccccc2)cc1`, the Potency result in [1], in experiment [15], in experiment [4], in experiment [5], in experiment [16] and in experiment [6] was “inactive” each time. For the same compound, the Potency entry in [7], in experiment [18], in experiment [9], in experiment [10], in experiment [11] and in experiment [12] was “inactive” in each case. Further, in [17], the Potency is 13.3 µM (active).
Regarding `Cc1ccc(N/N=c2\c(=O)cc/c(=N\Nc3ccc(S(=O)(=O)O)cc3)c2=O)c(C)c1`, the Potency entry in [1], in [2], in experiment [3], in experiment [4], in experiment [5] and in [6] was “inactive” in each case. The Potency result in experiment [10], in experiment [12] and in experiment [13] was “inactive” throughout. In addition, the Potency in [7] is 27.3 µM (active); in [8] it was 48.6 µM (active); in [9], 19.3 µM (active); in experiment [19], 30.6 µM (active); in experiment [11] it was 27.3 µM (active).
On to `Sc1nc2ccccc2s1`, for which the Potency result in experiment [1], in experiment [14], in experiment [15], in [3], in experiment [4] and in experiment [6] was “inactive” in each case. In addition, the Potency entry in [7], in [8], in [10] and in experiment [12] was “inactive” in each case. In addition, the Potency in [13] is 54.5 µM (active).
Regarding `Cc1c2ccccc2c(C)c2c1ccc1ccccc12`, the Potency entry in experiment [1], in experiment [2], in [5], in [6], in experiment [7] and in experiment [9] was “inactive” each time. Besides, the Potency entry in [10] and in experiment [12] was “inactive” each time. Besides, the Potency in experiment [3] was 43.2 µM (active) and 21.9 µM (active); in experiment [8], “inactive and 61.1 µM (active)”; in [20], 48.1 µM (active) and 27.3 µM (active); in experiment [17], “inactive and 4.33 µM (active)”; in experiment [19], “inactive and 68.6 µM (active)”; in experiment [11], “inactive and 61.1 µM (active)”. In addition, the Potency in experiment [13] is 10.9 µM (active).
For `CCC(C)n1ncn(-c2ccc(N3CCN(c4ccc(OC[C@H]5CO[C@](Cn6cncn6)(c6ccc(Cl)cc6Cl)O5)cc4)CC3)cc2)c1=O` (some centres undefined), the Potency result in experiment [1], in [2], in experiment [5], in experiment [16], in experiment [6] and in experiment [7] was “inactive” in each case. Further, the Potency entry in experiment [8], in [9], in [10], in [19], in experiment [11] and in experiment [12] was “inactive” throughout. For the same compound, the Potency in experiment [13] is 1.68 µM (active).
As for `O=C1CCCCCCCCCCCCCCCO1`, the Potency in experiment [1] is 38.9 µM (active); in experiment [2], 43.6 µM (active); in experiment [5], 24.5 µM (active); in experiment [6] it was 43.6 µM (active). Further, the Potency entry in experiment [3], in experiment [4], in [16], in experiment [7], in experiment [8] and in experiment [17] was “inactive” each time. In addition, the Potency result in [9], in experiment [10], in [19], in experiment [11], in experiment [12] and in experiment [13] was “inactive” in each case.

These data come from PubChem BioAssay (Tox21).
